Experimental data as given in PubChem BioAssay (NCI).
About 79,000 compounds went through this panel and 15% of them were active in at least one assay; those are over-represented in the sample as a whole. Cut-off read from the data, not from the text of the source: active = growth inhibition above about 70%; inactive = the rest.

Key:
[1] = NCI Yeast Anticancer Drug Screen. Data for the rad50 strain (AID 155);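 note: 0% = growth of vehicle-only cultures of the same strain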; details: S. cerevisiae rad50 strain growth inhibition; at 50.0 µM; active compounds read high
Summary of the method: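 DNA repair mutant yeast, compound exposure, growth read-out; inhibition is taken relative to vehicle.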

[2] = NCI Yeast Anticancer Drug Screen. Data for the mec2-1 strain (AID 157); details: S. cerevisiae mec2-1 strain, at 50.0 µM, active compounds read high
Summary of the method: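 mec2-1 yeast strain, carrying an alteration in DNA damage repair or cell cycle control, was exposed to compounds; growth inhibition was measured relative to vehicle-treated controls.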

[3] = NCI Yeast Anticancer Drug Screen. Data for the sgs1 mgt1 strain (AID 161);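 note: 0% = growth of cultures given vehicle only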; details: S. cerevisiae sgs1 mgt1 strain, at 50.0 µM, active compounds read high
Summary of the method: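 Growth of a repair-deficient yeast mutant was monitored after compound treatment and expressed as inhibition relative to vehicle-treated cultures.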

[4] = NCI Yeast Anticancer Drug Screen. Data for the cln2 rad14 strain (AID 165);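 note: 0% = growth equal to vehicle treated cultures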; details: S. cerevisiae cln2 rad14 strain, at 50.0 µM, active compounds read high
Summary of the method: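 Yeast carrying cln2 and rad14 alterations (cell cycle control and DNA damage repair) were exposed to compounds. Growth inhibition was measured against vehicle-treated controls.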

[5] = NCI Yeast Anticancer Drug Screen. Data for the bub3 strain (AID 167); details: S. cerevisiae bub3 mutant strain, at 50.0 µM, active compounds read high
Summary of the method: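 In this screen, a yeast mutant lacking normal mitotic checkpoint function is challenged with compound. Relative growth versus vehicle gives the inhibition value.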

[6] = NCI Yeast Anticancer Drug Screen. Data for the mlh1 rad18 strain (AID 175); details: S. cerevisiae mlh1 rad18 strain growth inhibition; at 50.0 µM; active compounds read high
Summary of the method: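 Growth inhibition of the yeast strain was measured after compound exposure and expressed relative to vehicle-treated controls. The strain carries defined defects in DNA damage repair.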

Measured: growth inhibition

COC(=O)c1cccc(O)c1O
inactive: [1] 12.9% | [2] -0.3% | [3] -1.5% | [4] -41.4% | [5] 18% | [6] -0.65%

CCOC(=O)C(CC(c1ccc2c(c1)OCO2)C(C(=O)OCC)[N+](=O)[O-])C(=O)OCC (configuration not stated)
inactive: [1] 61.2% | [2] 23.9% | [3] 58.6% | [4] 27.3% | [5] 15.6% | [6] 39.3%

CCC(CC)C1CC[N-]CC1.CCC(CC)C1CC[N-]CC1.CCC(CC)C1CC[N-]CC1.CCC(CC)C1CC[N-]CC1.N#C[S-].N#C[S-].[Co]
inactive: [1] 16.4% | [2] 15.1% | [3] 3.1% | [4] 13.8% | [5] 19.4% | [6] 29.7%

Nc1cc(CO)cc(Nc2c3ccccc3nc3ccccc23)c1
inactive: [1] 26.8% | [2] 7.35% | [3] -30.8% | [4] -6.95% | [5] 0.65% | [6] 48.5%

O=c1ccc2cc3c(cc2[nH]1)OCO3
inactive: [1] 2.5% | [2] -1.25% | [3] -4.2% | [4] -39.5% | [5] -9.2% | [6] 7.05%

CCCCCCCCCCCCCC#N
inactive: [1] 5.85% | [2] -3.55% | [3] 3.35% | [4] 5.25% | [5] 1.65% | [6] 25.8%

CN(C)c1ccc(/[N+]([O-])=C/c2cccc3ccccc23)cc1
inactive: [1] 3.05% | [2] 22.6% | [3] 15.2% | [4] -51.9% | [5] 60.3% | [6] 38.4%

O=C(C#CP(=O)(O)c1ccccc1)c1ccccc1
inactive: [1] 22.5% | [2] 16.4% | [3] -6.2% | [4] 17.5% | [5] -17.6% | [6] 3.05%

NC(=O)C[n+]1cccc(C(=O)Nc2ccc(Cl)cc2)c1
inactive: [1] 2.3% | [2] 9.3% | [3] 3.95% | [4] -23.4% | [5] 29.2% | [6] -0.75%

CC(=O)CC(=O)OC(C)OC(=O)CC(C)=O
inactive: [1] -2.1% | [2] -13.4% | [3] -11.4% | [4] -2.5% | [5] -0.7% | [6] 0.25%

O=[N+]([O-])c1cccc(Cc2nncc3ccccc23)c1
inactive: [1] 4.15% | [2] 35.9% | [3] 17.6% | [4] 0.05% | [5] 44.5% | [6] 17.7%

NC(=S)NNC(=O)c1ccncc1
inactive: [1] 13.3% | [2] -3.1% | [3] 1.8% | [4] 10.4% | [5] 3.75% | [6] 7.05%

Cc1cccc([B-]23OCC[N+]2(CNC(=O)c2ccccc2O)CCO3)c1 (configuration not stated)
inactive: [1] -21.6% | [2] -19.8% | [3] -7.5% | [4] -11.6% | [5] -18.4% | [6] -16.8%

CN(C)c1nc2oc(-c3ccccc3)c(-c3ccccc3)c2c2nnnn12
inactive: [1] 12% | [2] 8.05% | [3] 2.65% | [4] 15.8% | [5] 1.65% | [6] -11.9%

C=CC1C(OC2OC(CO)C(O)C(O)C2O)OC=C(C(=O)OC)C1CC1CC(=O)CC(CCc2ccc(O)cc2)O1 (configuration not stated)
inactive: [1] 1.8% | [2] -10.1% | [3] -4.9% | [4] 1.45% | [5] -13.9% | [6] -76.2%

C(=C\c1ncc(-c2ccccc2)cc1-c1ccccc1)/c1ccccc1
inactive: [1] -12.3% | [2] -20.8% | [3] 5.8% | [4] -6.8% | [5] 0.75% | [6] -1.9%

COC(=O)/C=C1/OC(c2ccc(C)cc2C)=CC1=O
inactive: [1] 47.8% | [2] 50.7% | [3] 42.5% | [4] 0.8% | [5] 26.6% | [6] 57.1%

O=CNC(NC=O)c1ccccc1[N+](=O)[O-]
inactive: [1] 29.9% | [2] 20.8% | [3] 30.1% | [4] 0.65% | [5] 52.5% | [6] 28.6%

COC(=O)C(C)Oc1ccc(O)cc1 (configuration not stated)
inactive: [1] 21.7% | [2] -3% | [3] 5% | [4] 7.7% | [5] 19.7% | [6] 10.4%

Cc1cccc(NC(=O)Oc2ccc(Cl)cc2C(=O)c2ccccc2)c1
inactive: [1] 30.4% | [2] 10.7% | [3] 35.4% | [4] 29.9% | [5] 34.4% | [6] 26.2%

CC(C)(C)OC[C@H](O)CC#N
inactive: [1] -8.2% | [2] -61.4% | [3] -36.1% | [4] -20.4% | [5] -30.8% | [6] -26.4%

Fc1c(F)c(F)c(Nc2c(F)c(F)c3c(F)c(F)c(F)c(F)c3c2F)c(F)c1F
inactive: [1] 1.15% | [2] 49.7% | [3] -16.3% | [4] -62.9% | [5] 2.9% | [6] 0.95%

Cc1cc(N=Cc2cccs2)cc(Cl)c1O
inactive: [1] 21.7% | [2] 14.4% | [3] 5.05% | [4] 12.2% | [5] 41.8% | [6] 24.8%

Nc1nc(Cc2ccccc2)c(CCCNc2ccccc2)c(=O)[nH]1
inactive: [1] -4.95% | [2] 5.05% | [3] 6.45% | [4] -74.3% | [5] 1.75% | [6] -12.8%

COC(=O)/C=C/CCOS(C)(=O)=O
inactive: [1] 9.6% | [2] -35% | [3] 0.55% | [4] -39% | [5] -3.25% | [6] 16.5%

Cc1cc(=O)n(-c2ccc(-c3ccc(-n4c(C)c(C(=O)O)c(C)cc4=O)cc3)cc2)c(C)c1C(=O)O
inactive: [1] -45% | [2] 6.35% | [3] 19.3% | [4] 24.1% | [5] -2.4% | [6] 27.6%

CCCCCCC(C)(C)NC(N)=O
inactive: [1] -9.4% | [2] 4.4% | [3] -4.5% | [4] 16.8% | [5] 3.75% | [6] -11.8%

Nc1nc(SCC(=O)O)[nH]c(=O)c1NS(=O)(=O)c1ccccc1[N+](=O)[O-]
inactive: [1] 21.4% | [2] -4.1% | [3] -2.4% | [4] 23.1% | [5] 2.75% | [6] 5.6%

Cc1ccc(C(=N)c2ccccc2Cc2ccccc2)cc1
inactive: [1] -14.4% | [2] -10.7% | [3] -12.8% | [4] 2.75% | [5] 3.9% | [6] -20.3%

COC1=CC(=C(c2ccc(O)c(OC)c2)c2ccc(O)c(OC)c2)C=CC1=O
inactive: [1] -2.75% | [2] -6.95% | [3] -2.55% | [4] 4.4% | [5] -22.4% | [6] -31.9%

N#CCCC1(CCC#N)CCc2ccccc2C1=O
inactive: [1] 26.6% | [2] 1.2% | [3] 24.6% | [4] 25.9% | [5] 8.1% | [6] 40%

CCOc1c(OC)ccc(C(C)=O)c1O
inactive: [1] -17.8% | [2] -15.2% | [3] -22.1% | [4] -2.35% | [5] 3% | [6] -17.2%

NC(=O)NC12CC3CC(CC(F)(C3)C1)C2
inactive: [1] -19.6% | [2] -29.1% | [3] -29.7% | [4] -0.95% | [5] -47.5% | [6] -9.85%

CC1=NC2(CCCCC2)N(Cl)C(=O)C1SC#N (configuration not stated)
inactive: [1] -45.2% | [2] -72.3% | [3] -23.8% | [4] -27.6% | [5] -13.8% | [6] -27.4%

CCOc1ccccc1N=Nc1c(C)nn(C(=S)SC)c1OCC
inactive: [1] 22.5% | [2] 18.4% | [3] 26.4% | [4] 30.2% | [5] 14% | [6] 39.2%

COC(=O)[C@H]1[C@H]2C[C@@H]3c4[nH]c5cc(OC)ccc5c4CCN3C[C@H]2C[C@@H](OC(=O)c2cc(OC)c(OC)c(OC)c2)[C@@H]1OC
inactive: [1] 16.5% | [2] -14.2% | [3] -8.9% | [4] -3.65% | [5] 25.7% | [6] 12.8%

COc1cc(/C=C/C=C(C(=O)O)C(=O)O)cc(OC)c1OC
inactive: [1] -5% | [2] -1.2% | [3] -14.7% | [4] -11.4% | [5] -6.2% | [6] -4.45%

CCOC(=O)c1cnc2ccccc2c1
inactive: [1] 3.65% | [2] 6.8% | [3] 5.95% | [4] -44.9% | [5] -1.15% | [6] 3.3%

O=C(Nc1ccccc1)O/N=C(/c1ccccc1)c1cccnc1
inactive: [1] 15.2% | [2] -5.1% | [3] 13.2% | [4] -3.3% | [5] 15.2% | [6] 6.3%

Cc1ccccc1/C=N\NC(=O)CCCC(=O)N/N=C/c1ccccc1C
inactive: [1] -8.9% | [2] 2.5% | [3] -25.5% | [4] 8.7% | [5] 24.4% | [6] -9.4%

NNC(=O)C(=O)N/N=C(/CC1(O)C(=O)Nc2ccccc21)c1ccc(Cl)cc1Cl (configuration not stated)
inactive: [1] -0.9% | [2] 4% | [3] -15.9% | [4] -53.4% | [5] 0.75% | [6] -1.95%

Nc1ncnc2nc(N=Nc3ccc(S(=O)(=O)O)cc3)[nH]c12
inactive: [1] 4.25% | [2] -21.1% | [3] -1.2% | [4] -23.4% | [5] -6.35% | [6] -6.75%
